# Reference: paper PMC7862700, “An all-to-all approach to the identification of sequence-specific readers for epigenetic DNA modifications on cytosine”
# Key:
# Assay in all cases: DAPPL (digital affinity profiling via proximity ligation, sequencing); 10 mM Tris-HCl pH 7.5, 50 mM NaCl, 1 mM DTT, 4% glycerol, room temperature, 30 min; GST-TFs on glutathione beads, 16-mer random dsDNA library, 0.1% formaldehyde crosslink after washing; high values mean tight binding
# FLI1 = biological target: T1, FLI1 (Homo sapiens, UniProt Q01543 1-452); conditions: protein: recombinant; tags: N-terminal GST; dsDNA, one strand shown
# T1 sequence: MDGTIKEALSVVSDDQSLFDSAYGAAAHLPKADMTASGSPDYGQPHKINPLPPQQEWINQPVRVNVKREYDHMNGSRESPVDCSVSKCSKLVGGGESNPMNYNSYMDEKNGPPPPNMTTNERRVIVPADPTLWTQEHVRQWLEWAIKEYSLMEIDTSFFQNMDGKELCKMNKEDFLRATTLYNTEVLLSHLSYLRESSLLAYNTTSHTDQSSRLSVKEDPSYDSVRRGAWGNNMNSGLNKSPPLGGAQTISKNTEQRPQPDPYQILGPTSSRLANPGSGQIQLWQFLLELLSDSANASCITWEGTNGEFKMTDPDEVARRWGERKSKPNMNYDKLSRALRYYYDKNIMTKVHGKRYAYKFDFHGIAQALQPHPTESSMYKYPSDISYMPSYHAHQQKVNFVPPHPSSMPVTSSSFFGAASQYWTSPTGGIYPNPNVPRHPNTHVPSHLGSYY
# Procedure, shortened: (§1)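 Pools of DNA-barcoded human transcription factors, expressed in yeast as GST fusions on glutathione beads and combined with a tag-only sample, were incubated with 200 nmole of a 16-mer random double-stranded DNA library. Incubation took 30 min at room temperature in Tris/NaCl/DTT/glycerol buffer and was followed by washing, 0.1% formaldehyde crosslinking, proximity ligation (BsaI/T4 ligase, 1 h, 37 °C), PCR amplification and sequencing on an Illumina NextSeq500. Binding signal is the ratio of a hexamer's read frequency for a factor to its frequency for the tag-only sample.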
# ELK1 = biological target: T2, ELK1 (Homo sapiens, UniProt P19419 1-428); conditions: protein: recombinant; tags: N-terminal GST; dsDNA, one strand shown
# T2 sequence: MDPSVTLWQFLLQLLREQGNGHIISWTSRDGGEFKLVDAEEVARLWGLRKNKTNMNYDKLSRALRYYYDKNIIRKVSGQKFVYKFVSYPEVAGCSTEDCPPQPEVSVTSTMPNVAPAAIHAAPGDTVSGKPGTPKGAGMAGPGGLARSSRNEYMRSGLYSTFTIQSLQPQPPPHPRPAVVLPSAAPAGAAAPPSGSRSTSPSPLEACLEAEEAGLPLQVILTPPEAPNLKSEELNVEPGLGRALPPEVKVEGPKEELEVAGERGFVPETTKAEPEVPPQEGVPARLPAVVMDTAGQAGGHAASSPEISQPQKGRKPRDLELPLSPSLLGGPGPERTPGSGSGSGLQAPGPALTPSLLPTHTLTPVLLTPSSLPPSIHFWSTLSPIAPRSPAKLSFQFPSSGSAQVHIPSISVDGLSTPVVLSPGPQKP
# Procedure, shortened: as §1
# GABPA = biological target: T3, GABPA (Homo sapiens, UniProt Q06546 1-454); conditions: protein: recombinant; tags: N-terminal GST; dsDNA, one strand shown
# T3 sequence: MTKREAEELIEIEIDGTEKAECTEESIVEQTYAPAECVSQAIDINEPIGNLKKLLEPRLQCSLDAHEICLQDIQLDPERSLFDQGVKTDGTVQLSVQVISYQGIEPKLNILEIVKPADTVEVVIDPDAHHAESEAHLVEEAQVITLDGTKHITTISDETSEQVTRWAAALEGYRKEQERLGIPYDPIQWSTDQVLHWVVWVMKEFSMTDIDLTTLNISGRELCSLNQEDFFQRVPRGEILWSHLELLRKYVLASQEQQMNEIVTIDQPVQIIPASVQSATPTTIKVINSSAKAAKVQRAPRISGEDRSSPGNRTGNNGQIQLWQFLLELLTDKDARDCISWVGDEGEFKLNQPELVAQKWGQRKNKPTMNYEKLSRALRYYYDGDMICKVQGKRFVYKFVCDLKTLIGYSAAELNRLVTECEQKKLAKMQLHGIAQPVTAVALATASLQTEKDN
# Procedure, shortened: as §1
# ERG = biological target: T4, ERG (Homo sapiens, UniProt P11308 1-479); conditions: protein: recombinant; tags: N-terminal GST; dsDNA, one strand shown
# T4 sequence: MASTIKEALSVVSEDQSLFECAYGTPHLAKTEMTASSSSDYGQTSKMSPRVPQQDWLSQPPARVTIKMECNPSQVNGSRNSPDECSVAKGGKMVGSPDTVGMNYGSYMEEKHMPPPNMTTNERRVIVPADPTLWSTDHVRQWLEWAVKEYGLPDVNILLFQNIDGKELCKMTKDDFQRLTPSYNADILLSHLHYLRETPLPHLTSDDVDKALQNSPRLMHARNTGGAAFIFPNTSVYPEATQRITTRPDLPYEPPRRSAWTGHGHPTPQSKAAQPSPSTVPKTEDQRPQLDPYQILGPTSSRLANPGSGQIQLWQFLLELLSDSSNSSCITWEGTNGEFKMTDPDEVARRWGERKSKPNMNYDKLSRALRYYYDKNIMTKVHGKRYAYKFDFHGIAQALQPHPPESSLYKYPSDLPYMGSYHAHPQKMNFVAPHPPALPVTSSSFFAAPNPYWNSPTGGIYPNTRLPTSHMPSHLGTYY
# Procedure, shortened: as §1
# ELF1 = ELF1 (Homo sapiens, UniProt P32519 1-619); conditions: protein: recombinant; tags: N-terminal GST; dsDNA, one strand shown
# Procedure, shortened: as §1
# EHF = biological target: T5, EHF (Homo sapiens, UniProt Q9NZC4 1-300); conditions: protein: recombinant; tags: N-terminal GST; dsDNA, one strand shown
# T5 sequence: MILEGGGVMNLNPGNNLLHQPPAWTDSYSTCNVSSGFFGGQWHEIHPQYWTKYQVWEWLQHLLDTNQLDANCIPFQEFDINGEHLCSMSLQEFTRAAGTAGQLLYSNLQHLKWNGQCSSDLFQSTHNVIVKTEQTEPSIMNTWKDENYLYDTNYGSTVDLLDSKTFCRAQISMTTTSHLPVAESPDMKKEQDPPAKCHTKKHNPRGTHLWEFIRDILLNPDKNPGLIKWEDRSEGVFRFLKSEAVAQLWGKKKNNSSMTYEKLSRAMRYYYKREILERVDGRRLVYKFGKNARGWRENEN
# Procedure, shortened: as §1
# SPI1 = SPI1 (Homo sapiens, UniProt P17947 1-270); conditions: protein: recombinant; tags: N-terminal GST; dsDNA, one strand shown
# Procedure, shortened: as §1
# SPIB = SPIB (Homo sapiens, UniProt Q01892 1-262); conditions: protein: recombinant; tags: N-terminal GST; dsDNA, one strand shown
# Procedure, shortened: as §1
# ELK3 = biological target: T6, ELK3 (Homo sapiens, UniProt P41970 1-407); conditions: protein: recombinant; tags: N-terminal GST; dsDNA, one strand shown
# T6 sequence: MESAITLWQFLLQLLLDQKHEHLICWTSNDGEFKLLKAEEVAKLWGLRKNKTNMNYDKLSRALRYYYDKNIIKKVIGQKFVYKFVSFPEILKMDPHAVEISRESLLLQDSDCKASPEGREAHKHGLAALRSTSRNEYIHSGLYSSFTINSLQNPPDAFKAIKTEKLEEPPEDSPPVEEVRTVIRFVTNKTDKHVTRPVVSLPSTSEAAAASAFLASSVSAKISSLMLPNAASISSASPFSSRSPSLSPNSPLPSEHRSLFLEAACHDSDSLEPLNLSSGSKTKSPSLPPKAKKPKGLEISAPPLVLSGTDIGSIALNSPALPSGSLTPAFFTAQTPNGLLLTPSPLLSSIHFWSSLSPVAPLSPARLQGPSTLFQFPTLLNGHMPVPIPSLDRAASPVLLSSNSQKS
# Procedure, shortened: as §1
# FEV = biological target: T7, FEV (Homo sapiens, UniProt Q99581 1-238); conditions: protein: recombinant; tags: N-terminal GST; dsDNA, one strand shown
# T7 sequence: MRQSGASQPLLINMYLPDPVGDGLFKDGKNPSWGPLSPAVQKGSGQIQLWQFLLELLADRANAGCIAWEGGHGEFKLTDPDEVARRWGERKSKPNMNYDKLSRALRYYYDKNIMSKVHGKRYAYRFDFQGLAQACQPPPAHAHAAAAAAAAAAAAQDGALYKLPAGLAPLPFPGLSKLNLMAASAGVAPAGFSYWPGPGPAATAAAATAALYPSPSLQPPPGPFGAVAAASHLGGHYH
# Procedure, shortened: as §1
# ETV5 = ETV5 (Homo sapiens, UniProt P41161 1-510); conditions: protein: recombinant; tags: N-terminal GST; dsDNA, one strand shown
# Procedure, shortened: as §1
# HSF1 = HSF1 (Homo sapiens, UniProt Q00613 1-529); conditions: protein: recombinant; tags: N-terminal GST; chain copies: 3; dsDNA, one strand shown
# Procedure, shortened: as §1
# SPIC = biological target: T8, SPIC (Homo sapiens, UniProt Q8N5J4 1-248); conditions: protein: recombinant; tags: N-terminal GST; dsDNA, one strand shown
# T8 sequence: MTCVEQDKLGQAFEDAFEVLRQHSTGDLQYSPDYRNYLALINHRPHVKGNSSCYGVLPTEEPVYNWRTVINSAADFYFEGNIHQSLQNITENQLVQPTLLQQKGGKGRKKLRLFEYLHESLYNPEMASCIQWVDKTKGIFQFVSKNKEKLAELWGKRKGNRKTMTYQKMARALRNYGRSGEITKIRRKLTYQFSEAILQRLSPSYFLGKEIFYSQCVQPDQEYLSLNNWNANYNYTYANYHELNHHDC
# Procedure, shortened: as §1
# ELF4 = ELF4 (Homo sapiens, UniProt Q99607 1-663); conditions: protein: recombinant; tags: N-terminal GST; dsDNA, one strand shown
# Procedure, shortened: as §1
# ELK4 = biological target: T9, ELK4 (Homo sapiens, UniProt P28324-2 1-405); conditions: protein: recombinant; tags: N-terminal GST; dsDNA, one strand shown
# T9 sequence: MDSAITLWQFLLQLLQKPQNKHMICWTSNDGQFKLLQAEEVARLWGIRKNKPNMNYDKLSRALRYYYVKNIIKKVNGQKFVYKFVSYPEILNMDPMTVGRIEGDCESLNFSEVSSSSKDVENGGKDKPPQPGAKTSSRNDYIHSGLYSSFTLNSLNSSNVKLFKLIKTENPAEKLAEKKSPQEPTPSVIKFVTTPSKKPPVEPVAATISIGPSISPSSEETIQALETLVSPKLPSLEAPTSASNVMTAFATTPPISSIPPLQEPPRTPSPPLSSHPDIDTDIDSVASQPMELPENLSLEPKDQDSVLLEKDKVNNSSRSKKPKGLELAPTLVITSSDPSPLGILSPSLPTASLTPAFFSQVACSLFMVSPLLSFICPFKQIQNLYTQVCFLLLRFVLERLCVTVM
# Procedure, shortened: as §1
# ETV2 = biological target: T10, ETV2 (Homo sapiens, UniProt O00321 1-342); conditions: protein: recombinant; tags: N-terminal GST; dsDNA, one strand shown
# T10 sequence: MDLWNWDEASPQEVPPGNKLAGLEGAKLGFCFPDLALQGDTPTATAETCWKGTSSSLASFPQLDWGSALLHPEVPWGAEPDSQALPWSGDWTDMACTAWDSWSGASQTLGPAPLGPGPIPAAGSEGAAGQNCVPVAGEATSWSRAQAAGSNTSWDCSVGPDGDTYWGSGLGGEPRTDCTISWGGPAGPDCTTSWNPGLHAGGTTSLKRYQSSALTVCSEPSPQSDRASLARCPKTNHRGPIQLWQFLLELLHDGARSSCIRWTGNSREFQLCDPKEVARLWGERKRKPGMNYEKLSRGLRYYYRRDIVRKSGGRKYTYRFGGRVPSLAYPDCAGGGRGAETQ
# Procedure, shortened: as §1
# ELF3 = biological target: T11, ELF3 (Homo sapiens, UniProt P78545 1-371); conditions: protein: recombinant; tags: N-terminal GST; dsDNA, one strand shown
# T11 sequence: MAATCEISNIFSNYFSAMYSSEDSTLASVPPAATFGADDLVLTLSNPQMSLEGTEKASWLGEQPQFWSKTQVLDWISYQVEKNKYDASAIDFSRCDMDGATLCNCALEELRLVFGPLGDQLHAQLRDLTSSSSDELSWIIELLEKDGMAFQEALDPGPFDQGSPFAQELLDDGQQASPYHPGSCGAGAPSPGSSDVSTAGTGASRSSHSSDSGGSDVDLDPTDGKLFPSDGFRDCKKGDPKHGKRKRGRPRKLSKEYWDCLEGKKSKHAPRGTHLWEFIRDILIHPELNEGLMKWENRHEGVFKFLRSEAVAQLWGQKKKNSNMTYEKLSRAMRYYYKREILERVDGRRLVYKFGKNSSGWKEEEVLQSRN
# Procedure, shortened: as §1
# CRX = CRX (Homo sapiens, UniProt O43186 1-299); conditions: protein: recombinant; tags: N-terminal GST; dsDNA, one strand shown
# Procedure, shortened: as §1
# ETV1 = ETV1 (Homo sapiens, UniProt P50549 1-477); conditions: protein: recombinant; tags: N-terminal GST; dsDNA, one strand shown
# Procedure, shortened: as §1
# ELF1, sequence (P32519 whole entry): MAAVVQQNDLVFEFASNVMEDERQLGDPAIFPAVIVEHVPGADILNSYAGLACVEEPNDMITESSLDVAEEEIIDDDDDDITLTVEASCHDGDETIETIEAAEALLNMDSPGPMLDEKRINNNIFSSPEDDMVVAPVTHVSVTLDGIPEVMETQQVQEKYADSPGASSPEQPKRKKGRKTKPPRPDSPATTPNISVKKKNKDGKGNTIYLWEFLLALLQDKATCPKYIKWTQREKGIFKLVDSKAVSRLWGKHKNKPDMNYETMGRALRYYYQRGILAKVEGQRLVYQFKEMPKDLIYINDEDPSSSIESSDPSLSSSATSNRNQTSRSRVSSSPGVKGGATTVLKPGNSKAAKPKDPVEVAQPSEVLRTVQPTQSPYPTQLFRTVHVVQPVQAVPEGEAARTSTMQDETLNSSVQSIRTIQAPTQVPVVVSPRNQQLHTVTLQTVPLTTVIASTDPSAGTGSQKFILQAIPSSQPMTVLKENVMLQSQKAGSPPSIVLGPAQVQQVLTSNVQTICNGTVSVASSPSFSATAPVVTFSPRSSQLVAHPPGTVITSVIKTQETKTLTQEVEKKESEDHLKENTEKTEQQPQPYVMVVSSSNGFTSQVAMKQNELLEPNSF
# ELF4, sequence (Q99607 whole entry): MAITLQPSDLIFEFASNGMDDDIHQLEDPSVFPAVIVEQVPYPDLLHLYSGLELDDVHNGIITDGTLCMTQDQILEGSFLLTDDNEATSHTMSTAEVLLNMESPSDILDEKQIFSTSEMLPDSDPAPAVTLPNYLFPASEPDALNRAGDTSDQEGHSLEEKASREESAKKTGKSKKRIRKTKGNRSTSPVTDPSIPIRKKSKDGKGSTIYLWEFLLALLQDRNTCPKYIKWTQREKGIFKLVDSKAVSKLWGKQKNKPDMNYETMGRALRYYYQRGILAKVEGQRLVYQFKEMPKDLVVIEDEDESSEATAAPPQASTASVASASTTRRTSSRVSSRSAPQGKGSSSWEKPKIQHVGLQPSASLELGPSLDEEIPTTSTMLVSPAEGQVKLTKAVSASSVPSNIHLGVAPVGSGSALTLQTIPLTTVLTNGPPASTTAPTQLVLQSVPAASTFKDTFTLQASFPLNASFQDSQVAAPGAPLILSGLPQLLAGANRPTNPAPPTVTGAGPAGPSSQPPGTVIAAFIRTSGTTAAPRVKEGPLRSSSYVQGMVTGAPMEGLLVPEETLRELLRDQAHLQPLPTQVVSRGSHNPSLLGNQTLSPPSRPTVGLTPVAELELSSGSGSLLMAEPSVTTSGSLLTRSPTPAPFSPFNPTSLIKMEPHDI
# ETV5, sequence (P41161 whole entry): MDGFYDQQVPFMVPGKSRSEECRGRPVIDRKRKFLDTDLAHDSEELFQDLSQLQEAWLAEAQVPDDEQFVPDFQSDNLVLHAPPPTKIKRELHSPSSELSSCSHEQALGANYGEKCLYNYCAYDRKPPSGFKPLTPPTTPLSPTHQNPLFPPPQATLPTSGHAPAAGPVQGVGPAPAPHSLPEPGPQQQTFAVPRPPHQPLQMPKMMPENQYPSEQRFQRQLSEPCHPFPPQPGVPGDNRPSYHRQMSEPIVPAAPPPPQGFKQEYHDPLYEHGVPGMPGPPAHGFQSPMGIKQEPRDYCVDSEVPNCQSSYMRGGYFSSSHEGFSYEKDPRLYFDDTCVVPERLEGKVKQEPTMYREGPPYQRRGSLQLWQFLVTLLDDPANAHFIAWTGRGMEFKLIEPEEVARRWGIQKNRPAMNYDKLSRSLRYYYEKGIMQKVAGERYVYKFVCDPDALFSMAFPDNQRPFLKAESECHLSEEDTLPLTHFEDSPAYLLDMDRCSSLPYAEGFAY
# SPIB, sequence (Q01892 whole entry): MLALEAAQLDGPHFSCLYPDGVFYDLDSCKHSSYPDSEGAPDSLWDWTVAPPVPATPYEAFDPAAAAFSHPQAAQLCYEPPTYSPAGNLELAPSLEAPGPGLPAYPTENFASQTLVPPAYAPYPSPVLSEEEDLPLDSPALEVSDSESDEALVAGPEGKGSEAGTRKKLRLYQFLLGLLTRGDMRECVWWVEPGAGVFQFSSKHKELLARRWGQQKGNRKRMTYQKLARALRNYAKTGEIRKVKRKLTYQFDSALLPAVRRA
# HSF1, sequence (Q00613 whole entry): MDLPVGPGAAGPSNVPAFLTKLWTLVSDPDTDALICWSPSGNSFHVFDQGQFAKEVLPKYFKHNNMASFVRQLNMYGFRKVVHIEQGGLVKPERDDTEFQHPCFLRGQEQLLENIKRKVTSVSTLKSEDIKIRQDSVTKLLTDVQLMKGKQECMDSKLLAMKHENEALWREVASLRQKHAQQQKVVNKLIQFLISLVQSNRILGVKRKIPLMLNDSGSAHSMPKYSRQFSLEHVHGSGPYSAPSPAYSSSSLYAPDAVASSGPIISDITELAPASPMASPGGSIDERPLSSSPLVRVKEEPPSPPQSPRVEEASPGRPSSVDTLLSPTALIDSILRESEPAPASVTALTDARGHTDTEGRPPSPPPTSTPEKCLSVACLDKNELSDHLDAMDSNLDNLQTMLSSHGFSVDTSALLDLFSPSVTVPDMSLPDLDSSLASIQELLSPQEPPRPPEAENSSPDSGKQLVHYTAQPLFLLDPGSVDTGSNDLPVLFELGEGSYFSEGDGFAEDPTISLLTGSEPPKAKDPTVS
# ETV1, sequence (P50549 whole entry): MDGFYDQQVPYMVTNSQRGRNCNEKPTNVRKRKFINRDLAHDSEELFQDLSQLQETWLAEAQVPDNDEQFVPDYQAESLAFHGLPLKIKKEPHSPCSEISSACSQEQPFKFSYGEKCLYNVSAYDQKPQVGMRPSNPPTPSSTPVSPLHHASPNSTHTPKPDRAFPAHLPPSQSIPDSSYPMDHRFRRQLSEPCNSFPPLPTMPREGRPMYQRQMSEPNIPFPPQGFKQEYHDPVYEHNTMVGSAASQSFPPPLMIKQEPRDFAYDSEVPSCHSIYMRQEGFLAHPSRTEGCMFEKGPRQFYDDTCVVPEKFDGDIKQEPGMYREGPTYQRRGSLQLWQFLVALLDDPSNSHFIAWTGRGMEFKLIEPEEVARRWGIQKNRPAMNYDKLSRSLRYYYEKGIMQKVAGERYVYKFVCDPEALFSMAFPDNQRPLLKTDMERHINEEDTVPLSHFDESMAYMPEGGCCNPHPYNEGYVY
# CRX, sequence (O43186 whole entry): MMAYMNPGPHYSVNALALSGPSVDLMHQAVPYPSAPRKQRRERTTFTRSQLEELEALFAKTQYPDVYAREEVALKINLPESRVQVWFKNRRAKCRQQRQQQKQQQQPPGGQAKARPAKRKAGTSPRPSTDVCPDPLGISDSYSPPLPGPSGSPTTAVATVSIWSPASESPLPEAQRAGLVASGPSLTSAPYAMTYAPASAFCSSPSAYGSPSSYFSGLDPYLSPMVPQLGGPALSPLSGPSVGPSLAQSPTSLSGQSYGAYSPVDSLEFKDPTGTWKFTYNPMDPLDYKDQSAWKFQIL
sequence,measurement,setting,value
TCTGAT,binding signal,FLI1,"1.15 fold enrichment (6-mer frequency, TF over GST control)"
same,binding signal,ELK1,"1.21 fold enrichment (6-mer frequency, TF over GST control)"
same,binding signal,GABPA,"1.29 fold enrichment (6-mer frequency, TF over GST control)"
same,binding signal,ERG,"1.1 fold enrichment (6-mer frequency, TF over GST control)"
same,binding signal,ELF1,"1.27 fold enrichment (6-mer frequency, TF over GST control)"
same,binding signal,EHF,"1.25 fold enrichment (6-mer frequency, TF over GST control)"
same,binding signal,SPI1,"1.11 fold enrichment (6-mer frequency, TF over GST control)"
same,binding signal,SPIB,"1.31 fold enrichment (6-mer frequency, TF over GST control)"
same,binding signal,ELK3,"1.14 fold enrichment (6-mer frequency, TF over GST control)"
same,binding signal,FEV,"1.18 fold enrichment (6-mer frequency, TF over GST control)"
same,binding signal,ETV5,"1.23 fold enrichment (6-mer frequency, TF over GST control)"
same,binding signal,HSF1,"1.28 fold enrichment (6-mer frequency, TF over GST control)"
same,binding signal,SPIC,"1.26 fold enrichment (6-mer frequency, TF over GST control)"
same,binding signal,ELF4,"1.24 fold enrichment (6-mer frequency, TF over GST control)"
same,binding signal,ELK4,"1.19 fold enrichment (6-mer frequency, TF over GST control)"
same,binding signal,ETV2,"1.11 fold enrichment (6-mer frequency, TF over GST control)"
same,binding signal,ELF3,"1.17 fold enrichment (6-mer frequency, TF over GST control)"
same,binding signal,CRX,"1.55 fold enrichment (6-mer frequency, TF over GST control)"
same,binding signal,ETV1,"1.15 fold enrichment (6-mer frequency, TF over GST control)"
